GAA inhib: alpha-glucosidase (human) inhibition | purified human GAA, 4-MU-alpha-glucoside fluorescence | Potency, µM (top dose mostly 76.9 µM), actives largely listed as inhibitors | actives 0.005% (n = 200,000) | AID 1466
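Enzyme (4 nM final) mixed with compound (up to 77 uM), then 4-MU-alpha-D-pyranoside (400 uM final) added; 20 min at room temperature, pH 5.0. Reaction stopped at pH 10, fluorescence read, AC50 derived by Hill fit.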
aGlu spleen mod: inhibits or activates alpha-glucosidase in human spleen homogenate; P10253; human spleen homogenate, 4-MU-alpha-glucoside fluorescence; Potency, µM (highest dose often 79.9 µM), usual class: inhibitors; actives 0.006% (n = 240,000)
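Human spleen homogenate (1 ug) incubated with compounds and 1 mM 4-methylumbelliferyl-alpha-D-glucopyranoside in pH 5.0 citrate/phosphate buffer, 37 C, 40 min. Stopped at pH 10; 4-MU fluorescence (Ex 365/Em 440 nm); AC50 by Hill fit.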
GLA spleen mod: inhibits or activates alpha-galactosidase in human spleen homogenate. P06280. human spleen homogenate, 4MU-alpha-Gal fluorescence, 40 min. Potency, µM (titrated, usually from 80 µM), hits mostly inhibitors. actives 0.008% (n = 240,000). AID 2107
Target sequence (P06280 32-429 limits assumed): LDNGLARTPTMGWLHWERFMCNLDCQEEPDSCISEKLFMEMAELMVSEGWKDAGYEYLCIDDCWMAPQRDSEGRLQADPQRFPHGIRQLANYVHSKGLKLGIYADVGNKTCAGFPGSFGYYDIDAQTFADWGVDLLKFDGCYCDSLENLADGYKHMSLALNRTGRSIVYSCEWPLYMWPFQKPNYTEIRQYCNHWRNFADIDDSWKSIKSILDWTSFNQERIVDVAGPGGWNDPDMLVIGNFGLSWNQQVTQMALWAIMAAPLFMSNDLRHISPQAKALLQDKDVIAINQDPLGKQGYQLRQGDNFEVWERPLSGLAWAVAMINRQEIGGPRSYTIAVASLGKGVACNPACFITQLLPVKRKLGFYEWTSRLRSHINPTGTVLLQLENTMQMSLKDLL
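Inhibition or activation of alpha-galactosidase in human spleen homogenate is scored by 4-MU fluorescence after 40 min at 37C, pH 5.0, with 1 mM substrate. AC50s come from concentration-response fitted to the Hill equation.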
GLA inh pH 4.5: blocks human alpha-galactosidase A at pH 4.5 | P06280 | purified enzyme, 4-MU-alpha-Gal fluorescence, pH 4.5 | activity change, negative = inhibition, % at 105 µM | 230,000 tested, under 10 active
N370S GC: inhibits or activates N370S mutant glucocerebrosidase; N370S GC spleen homogenate, 4MU-glucoside fluorescence; Potency, µM (highest dose often 59.4 µM), actives largely listed as inhibitors; P04062; actives 0.092% (n = 330,000)
GAA glycogen mod: GAA glycogen-cleavage inhibition or activation; P10253; recombinant GAA, glycogen substrate, Amplex Red glucose oxidase fluorescence; Potency, µM (series often up to 76.4 µM), most hits filed as inhibitors; actives 0.38% (n = 300,000); AID 2100;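 note: the screen sought inhibitors and activators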
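Natural-substrate format: glycogen cleavage by 4 nM human enzyme, glucose read by Amplex Red coupling (Ex 573, Em 610 nm). Normalized to enzyme and no-enzyme controls.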
A number is an active result. An excerpt weighted towards active compounds, which were near 0.43% of everything screened. Calls come from the whole dose curve; as a rule, active = well fitted curve in the direction sought with a large enough effect; inconclusive = small, poorly fitted or top-dose-only effect, or another doubt; inactive = no such curve, though single readings can be large; an effect the other way counts as inactive or inconclusive.

Results for Cc1cccn2c(NCC3CCCO3)c(C(C)C)nc12 (stereo unspecified) ?
GAA inhib: inactive; aGlu spleen mod: inactive; GLA spleen mod: inactive; GLA inh pH 4.5: inactive; N370S GC: inactive; GAA glycogen mod: inconclusive

Results for CN1CCC(=O)N(CCN=[N+]=[N-])CC1 ?
N370S GC: inactive; GAA glycogen mod: 50µM

What do the screens show for `O=C(Cl)OCc1ccccc1`?
aGlu spleen mod: inactive; GLA spleen mod: inactive; N370S GC: inactive

What do the screens show for `COc1cc(/C=N/NP(=S)(c2ccccc2)c2ccccc2)ccc1O`?
GAA inhib: inactive; aGlu spleen mod: inactive; GLA spleen mod: inactive; GLA inh pH 4.5: inactive; N370S GC: inconclusive; GAA glycogen mod: 25µM

How did CCOc1cc(-c2nc3c(C)cccn3c2NCC2CCCO2)ccc1O (stereo unspecified) do in these assays?
GAA inhib: inactive; aGlu spleen mod: inactive; GLA spleen mod: inactive; GLA inh pH 4.5: inactive; N370S GC: inactive; GAA glycogen mod: 35µM

What do the screens show for `CC(=O)OC1C[C@@]2(C)C(c3ccoc3)C[C@H]3O[C@@]32[C@@]2(C)C(=O)C(O)=C3C(C)(C)C(=O)C=C[C@]3(C)C12` (stereo partly specified)?
aGlu spleen mod: inactive; GLA spleen mod: inactive; GLA inh pH 4.5: inactive; N370S GC: inactive

How did CCCCCCCC/C=C\CCCCCCCC(=O)OC[C@@H](COP(O)(O)=S)OC do in these assays?
aGlu spleen mod: inactive; GLA spleen mod: inactive; N370S GC: inactive

What do the screens show for `CCSC(=O)Cl`?
aGlu spleen mod: inactive; GLA spleen mod: inactive; N370S GC: inactive

Results for O=[N+]([O-])/C=C/c1ccccc1 ?
aGlu spleen mod: inactive; GLA spleen mod: inactive; N370S GC: inactive

How did c1ccoc1 do in these assays?
aGlu spleen mod: inactive; GLA spleen mod: inactive; N370S GC: inactive

Results for OC[C@@H]1[C@@H](O)[C@H](O)[C@H]2[C@@H](O)CCN21 ?
aGlu spleen mod: 28µM; GLA spleen mod: inactive; N370S GC: inactive

What do the screens show for `CN1CC(C(=O)c2ccc(Cl)cc2)C(c2ccc(Cl)cc2Cl)C1` (stereo unspecified)?
N370S GC: 18µM; GAA glycogen mod: inactive

How did O=c1cc(-c2ccc(O)c(O)c2)oc2cc(O)cc(O)c12 do in these assays?
aGlu spleen mod: inactive; GLA spleen mod: inconclusive; GLA inh pH 4.5: inactive; N370S GC: inconclusive; GAA glycogen mod: 25µM

How did ClC1=C(Cl)C(Cl)(C2(Cl)C(Cl)=C(Cl)C(Cl)=C2Cl)C(Cl)=C1Cl do in these assays?
aGlu spleen mod: inactive; GLA spleen mod: inactive; N370S GC: inactive

Results for O=C(O)C1Sc2[nH]c(=O)sc2C2c3cc(Cl)ccc3OC(=O)C12 (stereo unspecified) ?
GAA inhib: inactive; aGlu spleen mod: inactive; GLA spleen mod: inactive; GLA inh pH 4.5: inactive; N370S GC: inactive; GAA glycogen mod: 16µM

What do the screens show for `O=C(NC1(C(F)(F)F)Oc2ccccc2O1)N1CCC2(CC1)OCCO2`?
GAA inhib: inactive; aGlu spleen mod: inactive; GLA spleen mod: inactive; GLA inh pH 4.5: inactive; N370S GC: inactive; GAA glycogen mod: 5.6µM

What do the screens show for `CC1CN(O)C2CCc3c(no[n+]3[O-])C12O` (stereo unspecified)?
GAA inhib: inactive; aGlu spleen mod: inactive; GLA spleen mod: inactive; GLA inh pH 4.5: inactive; N370S GC: inactive; GAA glycogen mod: 8.8µM

Results for Cc1cc2c(C(C)C)c(O)c(O)c(C=O)c2c(O)c1-c1c(C)cc2c(C(C)C)c(O)c(O)c(C=O)c2c1O ?
GAA inhib: inconclusive; aGlu spleen mod: inactive; GLA spleen mod: inactive; GLA inh pH 4.5: inactive; N370S GC: inactive; GAA glycogen mod: 8.9µM

What do the screens show for `O=C1C2CCN(CC2)[C@@H]1Cc1ccc2ccccc2c1O`?
GAA inhib: inactive; aGlu spleen mod: inactive; GLA spleen mod: inactive; GLA inh pH 4.5: inactive; N370S GC: inactive; GAA glycogen mod: 7.9µM

Results for O=C(NC1(C(F)(F)F)Oc2ccc(Cl)cc2O1)N1CCC2(CC1)OCCO2 (stereo unspecified) ?
GAA inhib: inactive; aGlu spleen mod: inactive; GLA spleen mod: inactive; GLA inh pH 4.5: inactive; GAA glycogen mod: 8.9µM

How did Oc1ccc(/C=N/NP(=S)(c2ccccc2)c2ccccc2)cc1 do in these assays?
GAA inhib: inactive; aGlu spleen mod: inactive; GLA spleen mod: inactive; GLA inh pH 4.5: inactive; N370S GC: inconclusive; GAA glycogen mod: inactive

What do the screens show for `CN1CCN(c2ccc3nccnc3c2)CC1`?
GAA inhib: inactive; aGlu spleen mod: inconclusive; GLA spleen mod: 35µM; GLA inh pH 4.5: inactive; N370S GC: inactive; GAA glycogen mod: inactive

What do the screens show for `CN1CC(C(=O)c2ccc(Cl)cc2)C(c2ccc(N(C)C)cc2)C1` (stereo unspecified)?
GAA inhib: inconclusive; aGlu spleen mod: inactive; GLA spleen mod: inactive; GLA inh pH 4.5: inactive; N370S GC: inactive; GAA glycogen mod: inactive

What do the screens show for `OCCCc1ccc(O)c(O)c1`?
aGlu spleen mod: inactive; GLA spleen mod: inactive; GLA inh pH 4.5: inactive; N370S GC: inactive; GAA glycogen mod: 35µM

Results for O=C(N/N=C1/CN2CCC1CC2)c1cc2ccccc2cc1O ?
GAA inhib: inactive; aGlu spleen mod: inactive; GLA spleen mod: inactive; GLA inh pH 4.5: inactive; N370S GC: inactive; GAA glycogen mod: 35µM

What do the screens show for `O=[N+]([O-])c1cc(Cl)c(Cl)c(Cl)c1`?
aGlu spleen mod: inactive; GLA spleen mod: inactive; N370S GC: inactive

Results for C[C@@H]1O[C@H](O[C@H]2C[C@@H](O)[C@@]3(CO)[C@H]4[C@@H](O)C[C@]5(C)[C@@H](C6=CC(=O)OC6)CC[C@]5(O)[C@H]4CC[C@]3(O)C2)[C@@H](O)[C@H](O)[C@@H]1O ?
aGlu spleen mod: inactive; GLA spleen mod: inactive; GLA inh pH 4.5: inactive; N370S GC: inactive

Results for Nc1cccc(Cl)c1 ?
aGlu spleen mod: inactive; GLA spleen mod: inactive; N370S GC: inactive

Results for CN1C(=O)C(Cc2cccc3ccccc23)C(=O)N(C)C1=O ?
GAA inhib: inactive; aGlu spleen mod: inactive; GLA spleen mod: inactive; GLA inh pH 4.5: inactive; N370S GC: inactive; GAA glycogen mod: inconclusive

What do the screens show for `CCCCNC(=O)n1c(NC(=O)OC)nc2ccccc21`?
aGlu spleen mod: inactive; GLA spleen mod: inactive; N370S GC: inactive

How did CN1[C@@H]2CC[C@H]1CC(O[C@@H](c1ccccc1)c1ccc(Cl)cc1)C2 (stereo partly specified) do in these assays?
aGlu spleen mod: inactive; GLA spleen mod: inactive; GLA inh pH 4.5: inactive; N370S GC: 7.9µM

How did O=c1c(O)c(-c2ccc(O)c(O)c2)oc2cc(O)cc(O)c12 do in these assays?
aGlu spleen mod: inactive; GLA spleen mod: inactive; GLA inh pH 4.5: inactive; N370S GC: inconclusive; GAA glycogen mod: inconclusive

Results for NC1CCCC[C@H]1N (stereo partly specified) ?
aGlu spleen mod: inactive; GLA spleen mod: inactive; N370S GC: inactive

Results for CCCCCCCCCCCC[N+](C)(C)CCOc1ccccc1 ?
aGlu spleen mod: inactive; GLA spleen mod: inactive; N370S GC: 4.5µM

High-throughput results as filed in PubChem BioAssay.
